This note sets out measurements from PubChem BioAssay AID1508600 (Functional Genomics Laboratory (NCATS/FGL), 2020).

Screen size: about 53,000 sequences; about 3,700 (7%) were called active. This is one part of a sample in which actives are shown more often than they occur.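 How the source made its calls: active means gene knockdowns whose robust z-score for IL-1 alpha signal is at least 2 or at most -2, so actives lie on both sides; inactive means the rest.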

This assay in a line: Components of the Cytosolic LPS Sensing Pathway: Gene Identification via Genome-wide siRNA Screen.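 Further: robust z of the log signal after scaling to non-targeting control siRNA wells of the plate.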 Particulars: RAW264.7 macrophages, IL-1a HTRF, actives lie on both sides, screened at 100 nM (by protocol), cells primed 5 h with Pam3CSK4 first. The procedure, abridged: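 RAW264.7 mouse macrophages reverse-transfected with single siRNAs (100 nM final) for 48h, primed with Pam3CSK4 for 5 hours, then transfected with LipidA for 24 hour. Supernatant IL-1a read by HTRF; values normalized to negative-control median, log-transformed robust z-scores.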
Background: TR-FRET usually uses a lanthanide donor and a delayed reading to cut background.
With GGAAGACUCACGGCUCAAATT against Ccdc124, the z-score was -1.48 (inactive).
Under CGUGGUUUGUCAAUGAAGGTT against Eprs stands 0.358 (inactive).
For GGUGUUGAAAGUCAUUGUGTT against Med27 the value was -0.196 (inactive); for CGACAACCACUUCAACUAUTT against Chn2, 1.34 (inactive).
For GGUUACAGAGAGACAUCAUTT against Cdk5rap2, the z-score is 0.942 (inactive).
Consider GGUGGCUAAAAGCUCUUCCTT against Odc1, for which the z-score was 1.9 (inactive).
Under UGAAGGCAAAUCACUCUUUTT against Olfr181 stands -0.042 (inactive); under GGCUCUAACAGCUACAUGUTT against Hspb7, -2.21 (active); under GGAAGAUCGAGAAUGUUCCTT against Ppih, 0.174 (inactive).
Under GGCGUAUUUGUCAUUUCUUTT against Dis3l stands 0.013 (inactive).
For GGAUCAUGGAUAUACCACCTT against Smarcb1 the value was -1.72 (inactive).
Consider “CCCGGUUCUUAGGUUUGUATT against Prr15l”, for which the z-score was 1 (inactive).
Under CGAAAUCAGAACCUGGGAATT against Hacd3 stands 2.73 (active); under GGAGUGAAAUAUGGAGUUGTT against Dhrs7b, 0.787 (inactive); under GGCAUUCAAAAGGUAAAAUTT against Grid2, -0.515 (inactive).
Under CCUGAUCCUCAGUUUGGUGTT against Prl stands 0.129 (inactive); under “GGAGUUCAACUAGAUGUGGTT against Bcl2l13”, -1.2 (inactive).
“CCUAUAGCAAUGGCAGCAGTT against Pkn1”: the z-score was -1.66 (inactive).
On to GCCUUUCUCGUUCCUAUAGTT against Plgrkt, for which the z-score is -2.42 (active).
GGUGACAAAAAGUCAAAGATT against Dis3l2: the z-score was -0.542 (inactive).
For GCACGAAUCCUUGGAGAAATT against Batf2 the value was -0.254 (inactive).
Under GGAGAAGCUAUGGUAUUACTT against Apc2 stands -0.798 (inactive); under GGCAAAGCUGUCUUAGAGGTT against Mettl23, -1.35 (inactive); under GGUGAGUAUAUUCAAGUUATT against Ndor1, 4.36 (active).
Under GCUUCCUUCUUCUUGUCCATT against Vmn1r42 stands -0.475 (inactive).
For the sequence GGCAUAACCAAAAGAAAGUTT against 4933427E11Rik, the z-score is 0.648 (inactive).
Under “GGGUGUGCAUUUGUACUACTT against Smad9” stands 1.21 (inactive); under GGACGGUGACAAGAACAACTT against Tnnc1, 1.72 (inactive).
For GGACUGUUGAAUAAAACCUTT against Rnps1 the value was -2.29 (active); for GGUGCUUAAUUCCUGUCCCTT against Ggn, -0.855 (inactive); for CCAAACUUAAACAUGUUGUTT against Ddx21, 0.364 (inactive).
For GGUUAUCUUUGGGACUUAATT against Lrmp the value was -1.66 (inactive); for GCUUCCUUCUGCUAGAUGGTT against Oxct2a, -0.409 (inactive).
Consider GGAUGAGGUGAACUGAGGGTT against Tmem150b, for which the z-score is 0.777 (inactive).
On to GGACGAGGACCAGCUAGAATT against Txn2, for which the z-score is -2.07 (active).
For GCUGAACAAUUUUCAACAATT against Sclt1 the value was -0.958 (inactive); for GGCCUACCCAAUUCUUAACTT against Ces1g, -0.0881 (inactive); for CGUGGCUAGGUUAUUUAAATT against Htr1d, 1.01 (inactive).
Under GCCAGAAGUGAAAAUCGAATT against Fkbp14 stands 0.509 (inactive).
Take GCCUGAAUUUGUAAGCAGUTT against Fgf1: the z-score is 0.0666 (inactive).
For GGAUUGCAUCUUCCUCGAATT against Olfr816 the value was -2.27 (active); for GGUUAAAAUUGGCUAAAUGTT against Sertm1, 1.5 (inactive); for CCUGAUGCACUACUCGUCUTT against Dmbx1, -0.131 (inactive).
Regarding GGAACAUUGGCAUCACGACTT against Acy1, the z-score is 0.901 (inactive).
For GGUGAGUGAUCUUCAGAACTT against Snx13, the z-score is 0.311 (inactive).
“GCAUCGUCCUCCAAAGAUUTT against Sf3b1”: the z-score was -3.01 (active).
Under GGCUCAAGACUUAAAUUCATT against Olfr1100 stands 0.437 (inactive); under CCCAAAAUACAUCAUCAAUTT against Psmc2, -0.444 (inactive); under GCCUGAUCUACUGUGGUCCTT against Olfr1347, -0.167 (inactive).
Under GCUACUUAAGGGUUUGGAUTT against Pcdhb3 stands 4.67 (active).
In the case of GGACAUUUUAAUGUGCUCATT against Erlin2, the z-score is 0.0602 (inactive).
In the case of CCAGAAAACUCAGUUUGAATT against Magi3, the z-score is 0.518 (inactive).
Under CGGGCUGAAUGUGUUUGUGTT against Slc10a4 stands 2.62 (active); under GCAGGAUUCAAAGAUCUAATT against Kbtbd8, -0.587 (inactive).
For CCAAAGGUAUGCAGUAUGATT against Cdh4 the value was 0.131 (inactive); for GGAAGAGCUUUCUGGAAAUTT against Ndrg2, 0.226 (inactive); for GUUCUUAUAUAGGAUUGUGTT against Xkr9, -0.782 (inactive).
Regarding GGGCAGGAAAAAAAAUUCATT against Vps13b, the z-score was 1.68 (inactive).
For GGUGGAUAUAAUAAUUGACTT against Tgfbr3 the value was 1.06 (inactive); for GCACGUAUGCUCUUUCUCATT against Pigw, -2.52 (active); for CCGUCUUCUGCUGUGGAACTT against Ctrc, 2.6 (active).
Under GGUACCAUCACGUUGUGUATT against M6pr stands -0.76 (inactive).
Under CCUUGCACGACAUUUUACUTT against Idnk stands 0.313 (inactive); under GGAAGACUUUGGCUUUGAATT against Tfpt, -0.165 (inactive); under GGAGUAAAGACAUUCAGGATT against Nlrp4f, 0.716 (inactive).
As for CCACACCAUAACAACAUUCTT against Olfr800, the z-score was -2.05 (active).
For “UCACCAUCUUGAAGAUUCGTT against Olfr486” the value was -0.792 (inactive); for CCGGAGCACCAUUAAGGUUTT against Nudt11, 4.75 (active).
For GGAAAUCGAUAGUUUCUUCTT against Olfr1302 the value was -0.0687 (inactive).
Under GGUACUGGAAAUCUGUAUGTT against Nlgn1 stands -0.332 (inactive).
Regarding GGCAUUAGAGCAGAGUCGUTT against Trmu, the z-score was -1.29 (inactive).
Under GGAAAAAAUACCAGAAACATT against Klre1 stands -2.68 (active).
Regarding GGAAUGAGUUAGAAUAGCGTT against BC004004, the z-score was -0.923 (inactive).
For GGAUUCUCCUUUACCUUUGTT against B930095G15Rik, the z-score is 0.0151 (inactive).
Under GGAUCUUGAAGACCAAAAATT against Kazn stands -2.14 (active).
For GGUUGAAGUCUAUUCUCGATT against Trap1 the value was -0.139 (inactive).
For GCAGGAAGUACUCCUAUCCTT against Letm2 the value was -0.861 (inactive).
For the sequence CGAAACACCAGAUGUAUUCTT against Gck, the z-score was -0.551 (inactive).
For GCGGGAUUGGUCAUUCCACTT against Mrpl45 the value was 2.97 (active); for GGAUCUAAGCCUGUUGUGATT against Zfp647, -0.82 (inactive).
Under GGUGGUAUUGUUGGCUUUATT against Olfr1297 stands 0.293 (inactive); under CGAUGAGACCAACAUCUUUTT against Gpr162, 0.476 (inactive).
Consider GGAUCGAACUGCCAUUGCUTT against A930104D05Rik, for which the z-score is -0.201 (inactive).
Under GCUAACACAACGAGAGAAGTT against Ushbp1 stands -2.39 (active); under CCCUCAUUCUCUAGCGUGATT against H2-K1, -1.07 (inactive).
For GGACCUAUGCAGCACUAAATT against Ppp1r11 the value was 1.73 (inactive); for GGACUACCACAGCCUCUUCTT against Pxn, 0.173 (inactive).
For GGGAAGGAAGAAUUUAUUUTT against 6430571L13Rik the value was 1.24 (inactive); for GGACAAACUCCGAGACUCCTT against Utf1, -0.339 (inactive).
With GGUUAUAUAAGCAUCAAGGTT against Adamts18, the z-score is -0.621 (inactive).
For CGACAGAGGAAAACAUAAATT against St13 the value was -2.55 (active); for GCAACGAGCAAAAAGCAUGTT against Htr2a, -0.794 (inactive).
Under GCUAAAUUCAGCUGAGGCUTT against Kdm4d stands -0.217 (inactive).
Under GGUUUGGAUGUGAAACAAGTT against Myot stands -0.861 (inactive).
Consider GGUGGUAUCUGUAUUCUAUTT against Olfr1106, for which the z-score is 2.6 (active).
In the case of GGUGUUUGGGUACCAGUCUTT against Cyp8b1, the z-score is -1.03 (inactive).
Under GGUCAUCUUCCUUUUUGCUTT against Olfr1501 stands -1 (inactive); under GGACCAGUUACUUUAACAUTT against Pkdrej, 0.555 (inactive); under GGCAGAUUCUAAAUAUAGCTT against Itga9, -0.52 (inactive).
Under GGGCAUGUUUAACGACAUUTT against Csf2ra stands 1.49 (inactive); under UGGGCCUUGUAGGCUUCAUTT against Rell2, 2.3 (active); under CGUGGUCGUGAGAUGUUUGTT against Chid1, 1.35 (inactive).
Under GGGCAACUAUCUUCAAAAATT against Nxnl2 stands 0.328 (inactive).
GGGCCACAUGUGUUCACUATT against Shisa5: the z-score was -2.35 (active).
As to GGAAAAAAGAGAGGUCAGATT against Meox1, the z-score was -1.02 (inactive).
For GGAGUAUUACCUGGUUAAGTT against Suv39h1 the value was -1.18 (inactive); for GCUCAACAAAGCCUGUUCGTT against Zp3, 2.35 (active).
